# Results taken from the supplement of paper PMC8728848.
# Many of the other results were omitted from the sample, so the strongest signals are more common in it than they were.
# How the values were obtained:
# Assay in all cases: glycan array binding signal (z-score within array); higher = stronger binding
# Conditions in all cases: glycan notation: IUPAC condensed, linker removed
# [1] = biological target: Fuc(a1-2)Gal(b1-3)GalNAc(a1-3)[Fuc(a1-2)]Gal(b1-4)Glc
# Method in brief: (§1)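 Glycan array binding is given as a within-array Z-score, which can be read as non-binding when negative. The arrays, 3228 of them, came from the Consortium for Functional Glycomics database and were retained only where the protein sequence was available. Z-scores were averaged across arrays of the same protein sequence at different concentrations or buffers and across linkers.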
# [2] = biological target: Fuc(a1-2)Gal(b1-3)[Fuc(a1-4)]GlcNAc(b1-3)[Gal(b1-4)GlcNAc(b1-6)]Gal(b1-4)Glc
# Method in brief: as §1
# [3] = biological target: Fuc(a1-2)[Gal(a1-3)]Gal(b1-3)GlcNAc(b1-6)GalNAc
# Method in brief: as §1
# [4] = biological target: Fuc(a1-2)[Gal(a1-3)]Gal(b1-4)[Fuc(a1-3)]Glc
# Method in brief: as §1
# [5] = biological target: Fuc(a1-2)[Gal(a1-4)]Gal(b1-4)GlcNAc
# Method in brief: as §1
# [6] = biological target: Fuc(a1-2)[GalNAc(a1-3)]Gal(b1-3)GalNAc(a1-3)[Fuc(a1-2)]Gal(b1-4)GlcNAc
# Method in brief: as §1
# [7] = biological target: Fuc(a1-2)[GalNAc(a1-3)]Gal(b1-4)GlcNAc(b1-3)Gal(b1-4)GlcNAc
# Method in brief: as §1
# [8] = biological target: Fuc(a1-2)[GalNAc(a1-3)]Gal(b1-4)[Fuc(a1-3)]GlcNAc(b1-3)GalNAc
# Method in brief: as §1
# [9] = biological target: Fuc(a1-3)[Gal(b1-4)]GlcNAc6S
# Method in brief: as §1
# Gal(a1-3)Gal(b1-3)GlcNAc = biological target: Gal(a1-3)Gal(b1-3)GlcNAc
# Method in brief: as §1
# [10] = biological target: Gal(a1-3)Gal(b1-4)GlcNAc(b1-3)GalNAc
# Method in brief: as §1
# [11] = biological target: Gal(a1-4)Gal(b1-3)GlcNAc(b1-2)Man(a1-3)[Gal(a1-4)Gal(b1-3)GlcNAc(b1-2)Man(a1-6)]Man(b1-4)GlcNAc(b1-4)GlcNAc
# Method in brief: as §1
# [12] = biological target: Gal(b1-3)GlcNAc(b1-3)Gal(b1-4)GlcNAc(b1-6)[Gal(b1-3)GlcNAc(b1-3)]Gal(b1-4)Glc
# Method in brief: as §1
# [13] = biological target: Gal(b1-3)[Fuc(a1-4)]GlcNAc(b1-6)GalNAc
# Method in brief: as §1
# Gal(b1-4)GlcNAc = biological target: Gal(b1-4)GlcNAc
# Method in brief: as §1
# [14] = biological target: Gal(b1-4)GlcNAc(a1-6)Gal(b1-4)GlcNAc
# Method in brief: as §1
# [15] = biological target: Gal(b1-4)GlcNAc(b1-2)Man(a1-3)Man(b1-4)GlcNAc(b1-4)GlcNAc
# Method in brief: as §1
# [16] = biological target: Gal(b1-4)GlcNAc(b1-2)[Gal(b1-4)GlcNAc(b1-4)]Man(a1-3)[GlcNAc(b1-4)][Gal(b1-4)GlcNAc(b1-2)Man(a1-6)]Man(b1-4)GlcNAc(b1-4)GlcNAc
# Method in brief: as §1
# [17] = biological target: Gal(b1-4)GlcNAc(b1-2)[Gal(b1-4)GlcNAc(b1-6)]Man(a1-6)[Gal(b1-4)GlcNAc(b1-2)Man(a1-3)]Man(b1-4)GlcNAc(b1-4)[Fuc(a1-6)]GlcNAc
# Method in brief: as §1
# [18] = biological target: Gal(b1-4)GlcNAc(b1-3)Gal(b1-4)GlcNAc(b1-2)[Gal(b1-4)GlcNAc(b1-3)Gal(b1-4)GlcNAc(b1-6)]Man(a1-6)[Gal(b1-4)GlcNAc(b1-3)Gal(b1-4)GlcNAc(b1-2)Man(a1-3)]Man(b1-4)GlcNAc(b1-4)[Fuc(a1-6)]GlcNAc
# Method in brief: as §1
# [19] = biological target: Gal(b1-4)GlcNAc(b1-3)Gal(b1-4)GlcNAc(b1-3)Gal(b1-4)GlcNAc(b1-3)Gal(b1-4)GlcNAc(b1-2)[Gal(b1-4)GlcNAc(b1-3)Gal(b1-4)GlcNAc(b1-3)Gal(b1-4)GlcNAc(b1-3)Gal(b1-4)GlcNAc(b1-6)]Man(a1-6)[Gal(b1-4)GlcNAc(b1-3)Gal(b1-4)GlcNAc(b1-3)Gal(b1-4)GlcNAc(b1-3)Gal(b1-4)GlcNAc(b1-2)Man(a1-3)]Man(b1-4)GlcNAc(b1-4)[Fuc(a1-6)]GlcNAc
# Method in brief: as §1
# [20] = biological target: Gal(b1-4)GlcNAc(b1-3)Gal(b1-4)GlcNAc(b1-3)Gal(b1-4)GlcNAc(b1-3)Gal(b1-4)GlcNAc(b1-3)Gal(b1-4)GlcNAc(b1-2)Man(a1-3)[Gal(b1-4)GlcNAc(b1-3)Gal(b1-4)GlcNAc(b1-3)Gal(b1-4)GlcNAc(b1-3)Gal(b1-4)GlcNAc(b1-3)Gal(b1-4)GlcNAc(b1-2)Man(a1-6)]Man(b1-4)GlcNAc(b1-4)GlcNAc
# Method in brief: as §1
# [21] = biological target: Gal(b1-4)GlcNAc(b1-3)Gal(b1-4)GlcNAc(b1-3)Gal(b1-4)GlcNAc(b1-3)Gal(b1-4)GlcNAc(b1-3)Gal(b1-4)GlcNAc(b1-2)[Gal(b1-4)GlcNAc(b1-3)Gal(b1-4)GlcNAc(b1-3)Gal(b1-4)GlcNAc(b1-3)Gal(b1-4)GlcNAc(b1-3)Gal(b1-4)GlcNAc(b1-6)]Man(a1-6)[Gal(b1-4)GlcNAc(b1-3)Gal(b1-4)GlcNAc(b1-3)Gal(b1-4)GlcNAc(b1-3)Gal(b1-4)GlcNAc(b1-3)Gal(b1-4)GlcNAc(b1-2)Man(a1-3)]Man(b1-4)GlcNAc(b1-4)[Fuc(a1-6)]GlcNAc
# Method in brief: as §1
# [22] = biological target: Gal(b1-4)GlcNAc(b1-6)Gal(b1-4)GlcNAc
# Method in brief: as §1
# Gal6S(b1-3)GlcNAc6S = biological target: Gal6S(b1-3)GlcNAc6S
# Method in brief: as §1
# Gal6S(b1-4)Glc = biological target: Gal6S(b1-4)Glc
# Method in brief: as §1
# GalNAc(a1-3)GalNAc = biological target: GalNAc(a1-3)GalNAc
# Method in brief: as §1
# [23] = biological target: GalNAc(b1-3)Gal(a1-6)Gal(b1-4)Glc
# Method in brief: as §1
# GalNAc(b1-3)GalNAc = biological target: GalNAc(b1-3)GalNAc
# Method in brief: as §1
# GalNAc(b1-4)GlcNAc = biological target: GalNAc(b1-4)GlcNAc
# Method in brief: as §1
# Glc(b1-6)Glc = biological target: Glc(b1-6)Glc
# Method in brief: as §1
# [24] = biological target: GlcNAc(b1-3)Gal(b1-4)GlcNAc(b1-3)Gal(b1-4)GlcNAc(b1-3)Gal(b1-4)GlcNAc(b1-3)Gal(b1-4)GlcNAc(b1-2)[GlcNAc(b1-3)Gal(b1-4)GlcNAc(b1-3)Gal(b1-4)GlcNAc(b1-3)Gal(b1-4)GlcNAc(b1-3)Gal(b1-4)GlcNAc(b1-6)]Man(a1-6)[GlcNAc(b1-3)Gal(b1-4)GlcNAc(b1-3)Gal(b1-4)GlcNAc(b1-3)Gal(b1-4)GlcNAc(b1-3)Gal(b1-4)GlcNAc(b1-2)Man(a1-3)]Man(b1-4)GlcNAc(b1-4)[Fuc(a1-6)]GlcNAc
# Method in brief: as §1
# [25] = biological target: GlcNAc(b1-3)Gal(b1-4)GlcNAc(b1-6)[Gal(b1-3)]GalNAc
# Method in brief: as §1
# [26] = biological target: Man(a1-2)Man(a1-2)Man(a1-6)[Man(a1-3)]Man
# Method in brief: as §1
# [27] = biological target: Man(a1-2)Man(a1-3)[Man(a1-2)Man(a1-6)]Man(a1-6)[Man(a1-2)Man(a1-2)Man(a1-3)]Man
# Method in brief: as §1
# Man(a1-6)Man = biological target: Man(a1-6)Man
# Method in brief: as §1
# [28] = biological target: Neu5Ac(a2-3)Gal(b1-3)GalNAc6S
# Method in brief: as §1
# [29] = biological target: Neu5Ac(a2-3)Gal(b1-4)GlcNAc(b1-2)[Neu5Ac(a2-3)Gal(b1-4)GlcNAc(b1-6)]Man(a1-6)[Neu5Ac(a2-3)Gal(b1-4)GlcNAc(b1-2)Man(a1-3)][GlcNAc(b1-4)]Man(b1-4)GlcNAc(b1-4)GlcNAc
# Method in brief: as §1
# [30] = biological target: Neu5Ac(a2-3)Gal(b1-4)GlcNAc(b1-3)Gal
# Method in brief: as §1
# [31] = biological target: Neu5Ac(a2-3)Gal(b1-4)GlcNAc(b1-3)Gal(b1-4)[Fuc(a1-3)]GlcNAc
# Method in brief: as §1
# [32] = biological target: Neu5Ac(a2-3)Gal(b1-4)GlcNAc6S
# Method in brief: as §1
# [33] = biological target: Neu5Ac(a2-3)Gal(b1-4)[Fuc(a1-3)]GlcNAc(b1-3)GalNAc
# Method in brief: as §1
# [34] = biological target: Neu5Ac(a2-6)Gal(b1-4)GlcNAc(b1-2)Man(a1-3)[Neu5Ac(a2-6)Gal(b1-4)GlcNAc(b1-2)Man(a1-6)]Man(b1-4)GlcNAc(b1-4)GlcNAc
# Method in brief: as §1
# [35] = biological target: Neu5Ac(a2-6)Gal(b1-4)GlcNAc(b1-2)Man(a1-6)Man(b1-4)GlcNAc(b1-4)GlcNAc
# Method in brief: as §1
# [36] = biological target: Neu5Ac(a2-6)Gal(b1-4)GlcNAc(b1-2)[Neu5Ac(a2-6)Gal(b1-4)GlcNAc(b1-4)]Man(a1-3)[GlcNAc(b1-4)][Neu5Ac(a2-6)Gal(b1-4)GlcNAc(b1-4)Man(a1-6)]Man(b1-4)GlcNAc(b1-4)GlcNAc
# Method in brief: as §1
# [37] = biological target: Neu5Ac(b2-6)Gal(b1-4)GlcNAc
# Method in brief: as §1
# Neu5Gc(a2-3)Gal(b1-4)Glc = biological target: Neu5Gc(a2-3)Gal(b1-4)Glc
# Method in brief: as §1
binder,measurement,setting,value
Drgal1 (Danio rerio) (protein) MAGVLIQNMSFKVGQTLTITGVPKPDSTNFAINIGHSPEDIALHMNPRFDAHGDQCTIVCNSFQSGSWCEEHRDDNFPFIQDKEFQIKITFTNEEFLVTLPDGSEIHFPNRQGSEKYKYMYFEGEVRIQGVEIK,glycan array binding signal (z-score),[1],-0.59
same,glycan array binding signal (z-score),[2],0.383
same,glycan array binding signal (z-score),[3],0.084
same,glycan array binding signal (z-score),[4],-0.54
same,glycan array binding signal (z-score),[5],0.347
same,glycan array binding signal (z-score),[6],-0.091
same,glycan array binding signal (z-score),[7],-0.493
same,glycan array binding signal (z-score),[8],2.22
same,glycan array binding signal (z-score),[9],2.04
same,glycan array binding signal (z-score),Gal(a1-3)Gal(b1-3)GlcNAc,-0.76
same,glycan array binding signal (z-score),[10],-0.48
same,glycan array binding signal (z-score),[11],-0.114
same,glycan array binding signal (z-score),[12],1.9
same,glycan array binding signal (z-score),[13],-0.443
same,glycan array binding signal (z-score),Gal(b1-4)GlcNAc,-0.448
same,glycan array binding signal (z-score),[14],0.244
same,glycan array binding signal (z-score),[15],0.231
same,glycan array binding signal (z-score),[16],-0.015
same,glycan array binding signal (z-score),[17],0.501
same,glycan array binding signal (z-score),[18],1.92
same,glycan array binding signal (z-score),[19],2.07
same,glycan array binding signal (z-score),[20],7.35
same,glycan array binding signal (z-score),[21],2.15
same,glycan array binding signal (z-score),[22],0.065
same,glycan array binding signal (z-score),Gal6S(b1-3)GlcNAc6S,-0.095
same,glycan array binding signal (z-score),Gal6S(b1-4)Glc,0.281
same,glycan array binding signal (z-score),GalNAc(a1-3)GalNAc,0.206
same,glycan array binding signal (z-score),[23],-0.416
same,glycan array binding signal (z-score),GalNAc(b1-3)GalNAc,0.158
same,glycan array binding signal (z-score),GalNAc(b1-4)GlcNAc,3.67
same,glycan array binding signal (z-score),Glc(b1-6)Glc,-0.633
same,glycan array binding signal (z-score),[24],1.89
same,glycan array binding signal (z-score),[25],-0.519
same,glycan array binding signal (z-score),[26],-0.589
same,glycan array binding signal (z-score),[27],-0.28
same,glycan array binding signal (z-score),Man(a1-6)Man,1.43
same,glycan array binding signal (z-score),[28],-0.412
same,glycan array binding signal (z-score),[29],3.36
same,glycan array binding signal (z-score),[30],-0.372
same,glycan array binding signal (z-score),[31],-0.022
same,glycan array binding signal (z-score),[32],-0.362
same,glycan array binding signal (z-score),[33],5.78
same,glycan array binding signal (z-score),[34],0.521
same,glycan array binding signal (z-score),[35],0.046
same,glycan array binding signal (z-score),[36],-0.106
same,glycan array binding signal (z-score),[37],0.234
same,glycan array binding signal (z-score),Neu5Gc(a2-3)Gal(b1-4)Glc,0.145
